Compound activity (PubChem BioAssay)
LAP4-GFP MLPCN = modulators of TOR pathway LAP4-GFP in S. cerevisiae; S. cerevisiae LAP4-GFP multiplex, flow cytometry GFP, 3 h; median GFP as percent of DMSO wells; GFP response vs DMSO, % at 10 µM; 0.34% of 320,000 active;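 active means GFP response vs DMSO above a set limit, about the screen mean plus 3 SD, cut at about 150% in these data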
MEP2 TOR yeast = yeast TOR pathway MEP2-GFP modulation | S. cerevisiae MEP2-GFP strain, flow cytometry GFP, 3 h; 100% = DMSO control level | GFP response vs DMSO, % at 10 µM | 0.51% of 330,000 active;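 active means GFP response versus DMSO above a set limit, roughly screen mean plus 3 SD, cut at about 180% in these data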;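 further: median GFP fluorescence of the barcode-gated MEP2-GFP cells per well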
AGP1-GFP MLPCN = yeast TOR pathway AGP1-GFP modulation. S. cerevisiae AGP1-GFP multiplex flow cytometry, 3 h; GFP as percent of DMSO wells. GFP response vs DMSO, % at 10 µM. 0.02% of 320,000 active. AID 2066;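 active means GFP response relative to DMSO above a set limit, near screen average plus 3 SD, cut at about 150% in these data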;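 further: median GFP channel fluorescence of the gated AGP1 strain per well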
CIT2 TOR yeast = alters CIT2-GFP fluorescence in TOR pathway yeast screen; S. cerevisiae CIT2-GFP strain, flow cytometry, 3 h; 100 means same as DMSO wells; GFP response vs DMSO, % at 10 µM; 0.065% of 320,000 active;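 active means GFP response relative to DMSO above a set limit, near the screen mean plus 3 SD, cut at about 150% in these data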;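 further: ratio of well median GFP fluorescence to mean of DMSO wells on the plate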
RPL19A-GFP yeast = alters RPL19A-GFP fluorescence in TOR pathway yeast screen; S. cerevisiae RPL19A-GFP strain, flow cytometry, 3 h; hits give low values; 0.3% of 330,000 active; percent response vs DMSO, % at 10 µM;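 active means percent response vs DMSO below 50%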;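 further: median channel GFP fluorescence of the barcoded RPL19A-GFP strain; ratio of sample median GFP to plate DMSO average so 100% = DMSO; lower means less RPL19A-GFP as with rapamycin TOR inhibition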
LAP4-GFP pick2 = reconfirmed LAP4-GFP TOR pathway modulator in yeast | GFP response vs DMSO, % at 10 µM | 20% of 590 active | S. cerevisiae LAP4-GFP strain, flow cytometry GFP, 3 h | shares compounds with LAP4-GFP MLPCN;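 active means GFP signal as percent of the solvent control above about 150%, meaning raised reporter expression, limit read from the data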;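 further: ratio of well median GFP fluorescence to plate DMSO mean so 100% = DMSO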
MEP2 cherry2 = reconfirmed MEP2-GFP TOR pathway modulator in yeast. GFP response vs DMSO, % at 10 µM. AID 2622. S. cerevisiae MEP2-GFP strain, flow cytometry GFP, 3 h. shares compounds with LAP4-GFP MLPCN. 10% of 590 active;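 active means GFP signal above 150% of the solvent control wells, that is a rise of more than half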;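 further: median channel GFP fluorescence of all gated yeast cells per well; ratio of median GFP to plate DMSO average so 100% = DMSO level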
RPL19A GFP CP2 = yeast RPL19A-GFP TOR reporter modulation, second cherry pick; shares compounds with LAP4-GFP MLPCN; S. cerevisiae RPL19A-GFP strain, flow cytometry GFP, 3 h; hits give low values; 100% means same as DMSO wells; GFP response vs DMSO, % at 10 µM; 3% of 590 active; AID 2623;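 active means under 65% GFP response relative to DMSO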;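 further: median GFP channel fluorescence per well over the all cells gate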
CIT2 GFP CP2 = second confirmation of modulators of TOR reporter CIT2-GFP in yeast. shares compounds with LAP4-GFP MLPCN. S. cerevisiae CIT2-GFP strain, flow cytometry GFP, 3 h; DMSO control wells read 100%. GFP response vs DMSO, % at 10 µM. 8% of 590 active. AID 2624;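 active means GFP response vs DMSO above about 150%, limit read from the data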;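 further: median green fluorescence per well over all gated yeast cells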
AGP1 GFP CP2 = reconfirmed modulator of AGP1-GFP TOR reporter in yeast; shares compounds with LAP4-GFP MLPCN; S. cerevisiae AGP1-GFP strain, flow cytometry GFP, 3 h; percent response vs DMSO, % at 10 µM; 590 tested, under 10 active;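 active means over 150 percent of DMSO response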;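 further: median GFP channel fluorescence over all cells without mother daughter split; sample median GFP divided by mean DMSO control so 100% equals DMSO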
s288c autofluor = yeast s288c autofluorescence artifact, counter-screen; shares compounds with LAP4-GFP MLPCN; S. cerevisiae s288c, 520 nm autofluorescence, flow cytometry, 3 h; hits give high values; zero means same as solvent-only cells; fluorescence change (kMESF span) at 33 µM; 610 tested, under 10 active;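 active means fluorescence span over the dose series, or activity score, above about 33, limit read from the data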
Numbers without * were called inactive. A selection: hits, their analogues and other compounds. The true share with any hit is near 0.93%.

Screening COc1ccc(N(CC(C)C)S(=O)(=O)c2nnc(NC(=O)c3ccco3)s2)cc1 returned LAP4-GFP MLPCN 99, MEP2 TOR yeast 107, AGP1-GFP MLPCN 99, CIT2 TOR yeast 99 and RPL19A-GFP yeast 100.
`N=C1SCC(=O)N1c1ccccc1Cl` gave LAP4-GFP MLPCN 91, MEP2 TOR yeast 105, AGP1-GFP MLPCN 94, CIT2 TOR yeast 98 and RPL19A-GFP yeast 105.
`COc1ccc(C(=O)/C=C2/C(=O)Nc3ccccc32)cc1` gave LAP4-GFP MLPCN 167*, MEP2 TOR yeast 97, AGP1-GFP MLPCN 71, CIT2 TOR yeast 74, RPL19A-GFP yeast 103 and s288c autofluor -0.2.
Screening Cn1c(=O)c(C(=O)NNC(=O)c2ccc(Br)cc2)c(O)c2ccccc21 returned LAP4-GFP MLPCN 127, MEP2 TOR yeast 128, AGP1-GFP MLPCN 72, CIT2 TOR yeast 90, RPL19A-GFP yeast 64, LAP4-GFP pick2 162*, MEP2 cherry2 165*, RPL19A GFP CP2 79, CIT2 GFP CP2 81, AGP1 GFP CP2 86 and s288c autofluor 2.5.
`COCCNc1nc(C)cc(-c2cc(C(=O)Nc3ccccc3)on2)n1` gave LAP4-GFP MLPCN 103, MEP2 TOR yeast 90, AGP1-GFP MLPCN 89, CIT2 TOR yeast 93, RPL19A-GFP yeast 98, LAP4-GFP pick2 102, MEP2 cherry2 103, RPL19A GFP CP2 100, CIT2 GFP CP2 107 and AGP1 GFP CP2 98.
Screening O=C1C(=O)N(CCN2CCOCC2)C(c2cccc(Cl)c2)/C1=C(\O)c1ccc2c(c1)OCCO2 (configuration not stated) returned LAP4-GFP MLPCN 93, MEP2 TOR yeast 136, AGP1-GFP MLPCN 27, CIT2 TOR yeast 107, RPL19A-GFP yeast 50, LAP4-GFP pick2 100, MEP2 cherry2 98, RPL19A GFP CP2 97, CIT2 GFP CP2 112 and AGP1 GFP CP2 98.
Screening COc1ccc(CC(=O)Nc2ccc(S(=O)(=O)N3CCCC3)cc2)c(OC)c1 returned LAP4-GFP MLPCN 99, MEP2 TOR yeast 98, AGP1-GFP MLPCN 102, CIT2 TOR yeast 96 and RPL19A-GFP yeast 94.
O=C(NCCc1ccccc1)C(=O)NCC1OCCCN1S(=O)(=O)c1cccs1 (configuration not stated) was read as LAP4-GFP MLPCN 103, MEP2 TOR yeast 105, AGP1-GFP MLPCN 114, CIT2 TOR yeast 112 and RPL19A-GFP yeast 108.
`O=C1C(Cl)=C(NCCc2ccccc2)C(=O)N1CCc1ccccc1` gave LAP4-GFP MLPCN 96, MEP2 TOR yeast 90, AGP1-GFP MLPCN 91, CIT2 TOR yeast 82, RPL19A-GFP yeast 91 and s288c autofluor 0.1.
Screening COC(=O)CCN(C(=O)C1C2CC3CC(C2)CC1C3)c1ccccn1 (configuration not stated) returned LAP4-GFP MLPCN 154*, MEP2 TOR yeast 93, AGP1-GFP MLPCN 107, CIT2 TOR yeast 96, RPL19A-GFP yeast 95, LAP4-GFP pick2 111, MEP2 cherry2 126, RPL19A GFP CP2 101, CIT2 GFP CP2 122 and AGP1 GFP CP2 102.
N#C/C(=C/c1ccc(N2CCCCCC2)o1)c1ccc(Cl)cc1 was read as LAP4-GFP MLPCN 118, MEP2 TOR yeast 144, AGP1-GFP MLPCN 32, CIT2 TOR yeast 105 and RPL19A-GFP yeast 87.
`COc1cc(OC)c(/C=C2\C(=O)Nc3ccccc32)c(OC)c1` gave LAP4-GFP MLPCN 141, MEP2 TOR yeast 102, AGP1-GFP MLPCN 78, CIT2 TOR yeast 68 and RPL19A-GFP yeast 100.
For COc1ccc(N(CC(=O)N/N=C/c2ccc(OC)cc2OC)S(=O)(=O)c2ccccc2)cc1 the results were LAP4-GFP MLPCN 87, MEP2 TOR yeast 94, AGP1-GFP MLPCN 96, CIT2 TOR yeast 98 and RPL19A-GFP yeast 99.
`CCN(Cc1ccccc1)C(=O)C(=O)c1cn(CC(=O)N2CCCC2)c2ccccc12` gave LAP4-GFP MLPCN 102, MEP2 TOR yeast 105, AGP1-GFP MLPCN 112, CIT2 TOR yeast 178*, RPL19A-GFP yeast 102, LAP4-GFP pick2 98, MEP2 cherry2 102, RPL19A GFP CP2 100, CIT2 GFP CP2 106 and AGP1 GFP CP2 102.
O=C(COC(=O)CNC(=O)c1ccc(Cl)cc1Cl)NNC(=O)c1ccccc1F was read as LAP4-GFP MLPCN 146, MEP2 TOR yeast 141, AGP1-GFP MLPCN 129, CIT2 TOR yeast 120 and RPL19A-GFP yeast 121.
CCNC(=S)NNC(=O)Cn1c(=O)c2c(ncn2CCOC)n(Cc2ccccc2)c1=O was read as LAP4-GFP MLPCN 179*, MEP2 TOR yeast 221*, AGP1-GFP MLPCN 97, CIT2 TOR yeast 81, RPL19A-GFP yeast 85, LAP4-GFP pick2 99, MEP2 cherry2 108, RPL19A GFP CP2 101, CIT2 GFP CP2 102 and AGP1 GFP CP2 100.
For CCCSc1ccc(-c2nn(-c3ccccc3)cc2/C=C(/C#N)C(=O)NCCCOC)cc1 the results were LAP4-GFP MLPCN 102, MEP2 TOR yeast 108, AGP1-GFP MLPCN 100, CIT2 TOR yeast 110 and RPL19A-GFP yeast 103.
Cc1c(NC(=O)C(C)OC(=O)c2cccnc2Cl)c(=O)n(-c2ccccc2)n1C (configuration not stated) was read as LAP4-GFP MLPCN 97, MEP2 TOR yeast 100, AGP1-GFP MLPCN 99, CIT2 TOR yeast 100 and RPL19A-GFP yeast 100.
For O=C1C2CC=CCC2C(=O)N1Cc1ccccc1 (configuration not stated) the results were LAP4-GFP MLPCN 101, MEP2 TOR yeast 97, AGP1-GFP MLPCN 96, CIT2 TOR yeast 92 and RPL19A-GFP yeast 97.
